An excerpt weighted towards active compounds, which were near 3.8% of everything screened.
TIM10 inh = growth inhibitors of isogenic TIM10 control yeast, primary screen, counter-screen for tim10-1 yeast inhibitor project, luminescence, uHTS. S. cerevisiae TIM10 strain growth, BacTiter-Glo luminescence, 24 h. inhibition, % at 10 µM. hit rate 1.4% among 330,000. AID 463195, 2010;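 active means inhibition of 40% or more at the single tested concentration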;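 further: wild-type TIM10 isogenic control strain grown at permissive 25 °C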
NALP3 yeast inh = NALP3 inflammasome inhibitors in reconstituted yeast, primary screen, luminescence, uHTS | Yeast reconstituted NLRP3/ASC/caspase-1, beta-gal luminescence, 24 h | inhibition, % at 10 µM | hit rate 0.39% among 330,000;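 active means inhibition of 50% or more; inactive means inhibition below 50%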;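 further: plate controls were induced DMSO wells for no effect and uninduced yeast grown without galactose for full effect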
CR mimetic SO = reduction of superoxide in aged yeast, primary screen, HTS. hit rate 0.18% among 330,000. superoxide response (% of plate mean), % at 10 µM. S. cerevisiae aged cells, superoxide DHE fluorescence; active compounds read low. AID 2690, 2010;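 active means superoxide response under a set limit, about three screen SD below normal, cut at about 65% in these data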;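 further: yeast aged for seven days with compound at 30 °C before DHE staining; 100% = average MFI of all compound-treated wells on the plate with controls excluded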
tim23-1 inh = growth inhibitors of tim23-1 mutant yeast, primary screen, luminescence, uHTS; S. cerevisiae tim23-1 growth, BacTiter-Glo luminescence, 24 h; inhibition, % at 20 µM; hit rate 1.3% among 330,000;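 active means growth inhibition of the mutant yeast at or above 50%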;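 further: temperature-sensitive mutant grown at 25 °C; plate controls were DMSO-treated mutant yeast for no effect and medium wells lacking yeast for full effect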
tim10-1 inh = growth inhibitors of tim10-1 mutant yeast, primary screen, luminescence, uHTS | S. cerevisiae tim10-1 ts strain growth, BacTiter-Glo, 24 h | inhibition, % at 20 µM | AID 463190, 2010 | hit rate 2.2% among 330,000;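 active means inhibition of at least 40%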;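 further: mutant grown at 25 °C; 0% = DMSO wells with yeast and 100% = wells holding no yeast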
tim10-1 conf = growth inhibitors of tim10-1 mutant yeast, confirmation, single concentration, luminescence, S. cerevisiae; shares compounds with tim10-1 inh; hit rate 56% among 7,400; S. cerevisiae tim10-1 ts strain growth, BacTiter-Glo, 24 h; inhibition, % at 20 µM;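 active means inhibition of yeast growth at or above a set limit in either of two repeat tests at 20 µM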;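 further: tim10-1 mutant grown at permissive 25 °C to find synthetic lethal compounds; 0% = DMSO yeast wells and 100% = medium wells without yeast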
* = called active by the depositor.

For OC(COc1ccccc1)Cn1c2ccccc2c2ccccc21 (stereo unspecified) the results were TIM10 inh 31, NALP3 yeast inh 22, CR mimetic SO 100, tim23-1 inh 26, tim10-1 inh 42* and tim10-1 conf 51*.
For Cc1csc(NC(=O)c2nc(-c3ccccc3)n(-c3ccccc3)n2)n1 the results were TIM10 inh 23, NALP3 yeast inh 8, CR mimetic SO 102, tim23-1 inh 48, tim10-1 inh 51* and tim10-1 conf 41*.
Screening O=C(O)CN1C(=O)/C(=C\C(Br)=C\c2ccccc2)SC1=S returned TIM10 inh 29, NALP3 yeast inh 9, CR mimetic SO 93, tim23-1 inh 21, tim10-1 inh 43* and tim10-1 conf 35*.
Screening O=C(c1ccco1)N1CCN(Cc2nnc(-c3ccccc3)o2)CC1 returned TIM10 inh 11, NALP3 yeast inh 18, CR mimetic SO 111, tim23-1 inh 1 and tim10-1 inh 0.
Cc1occc1C(=O)Nc1ccc(S(=O)(=O)N2CCCC2)cc1 was read as TIM10 inh 22, NALP3 yeast inh 1, CR mimetic SO 115, tim23-1 inh 20, tim10-1 inh 42* and tim10-1 conf 27.
Screening COc1cc(C)c(C)cc1S(=O)(=O)N1CCCCC1c1cccnc1 (stereo unspecified) returned TIM10 inh 11, NALP3 yeast inh 10, CR mimetic SO 102, tim23-1 inh 30, tim10-1 inh 41* and tim10-1 conf 27.
Screening O=C1c2ccccc2C(=O)N1Nc1ccccc1 returned TIM10 inh -35, NALP3 yeast inh 17, CR mimetic SO 89, tim23-1 inh -6 and tim10-1 inh -49.
Screening Cn1c2ccccc2c(=O)c2c(=O)n(-c3ccc(F)cc3)c(-c3cccs3)nc21 returned TIM10 inh -36, NALP3 yeast inh 34, CR mimetic SO 90, tim23-1 inh 4 and tim10-1 inh -19.
`Cc1cc(OCCN2CCN(S(=O)(=O)c3ccccc3F)CC2)ccc1C(C)C` gave TIM10 inh 20, NALP3 yeast inh 19, CR mimetic SO 125, tim23-1 inh 26, tim10-1 inh 43* and tim10-1 conf 26.
For COc1ccc(OC)c(-n2c(SCC(=O)Nc3cc(C)on3)nnc2-c2c[nH]c3ccccc23)c1 the results were TIM10 inh 9, NALP3 yeast inh 0, CR mimetic SO 100, tim23-1 inh 20, tim10-1 inh 52* and tim10-1 conf 3.
Screening Cc1ccc(C(=O)C(C)OC(=O)CN2C(=O)NC3(CCCC3)C2=O)cc1C (stereo unspecified) returned TIM10 inh 1, NALP3 yeast inh 20, CR mimetic SO 78, tim23-1 inh 7 and tim10-1 inh 4.
Screening O=C(CNC(=O)c1ccccc1F)OCc1nc2ccccc2s1 returned TIM10 inh -34, NALP3 yeast inh -4, CR mimetic SO 105, tim23-1 inh -5 and tim10-1 inh 1.
S=c1[nH]nc(C2CCCCC2)n1/N=C/c1ccccn1 was read as TIM10 inh 14, NALP3 yeast inh 0, CR mimetic SO 100, tim23-1 inh 29 and tim10-1 inh 29.
For COc1ccc(NC(=O)CSc2n[nH]c(CNc3cccc(C)c3)n2)cc1 the results were TIM10 inh -12, NALP3 yeast inh 11, CR mimetic SO 107, tim23-1 inh 11 and tim10-1 inh 11.
`Cc1ccc(C)c(N2CCN(C(=O)c3ccc(CS(=O)Cc4cccc(Cl)c4)o3)CC2)c1` (stereo unspecified) gave TIM10 inh 0, NALP3 yeast inh 15, CR mimetic SO 115, tim23-1 inh 13, tim10-1 inh 42* and tim10-1 conf -11.
`CN(C)c1ccc(C(=S)N2CCN(S(=O)(=O)c3ccccc3)CC2)cc1` gave TIM10 inh 19, NALP3 yeast inh -4, CR mimetic SO 107, tim23-1 inh 21, tim10-1 inh 40* and tim10-1 conf 20.

Bioassay records: PubChem BioAssay, several laboratories
